Results taken from publication PMC11006913.

target: VAX1 (Homo sapiens, UniProt Q5SQQ9 86-172); assay: PBM; 200 nM protein, PBS; conditions: dsDNA, one strand shown
Sequence (Q5SQQ9 86-172): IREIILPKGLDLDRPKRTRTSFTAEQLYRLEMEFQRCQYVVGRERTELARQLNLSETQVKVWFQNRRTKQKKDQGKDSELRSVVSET

| Sequence | binding signal |
| --- | --- |
| GTCCCTAA | 9.58 upbm affinity estimate (log intensity, higher = more binding, comparable within an allelic series) |
| AGCCGGTG | 7.24 upbm affinity estimate (log intensity, higher = more binding, comparable within an allelic series) |
| AAGTAGCT | 9.67 upbm affinity estimate (log intensity, higher = more binding, comparable within an allelic series) |
| GTCGAGCA | 7.29 upbm affinity estimate (log intensity, higher = more binding, comparable within an allelic series) |
| GATTTAGA | 9.33 upbm affinity estimate (log intensity, higher = more binding, comparable within an allelic series) |
| CGCGCTAG | 7.18 upbm affinity estimate (log intensity, higher = more binding, comparable within an allelic series) |
| CGCTAGCG | 7.32 upbm affinity estimate (log intensity, higher = more binding, comparable within an allelic series) |
| AGGGCCCT | 7.2 upbm affinity estimate (log intensity, higher = more binding, comparable within an allelic series) |
| GCGGGAGC | 7.11 upbm affinity estimate (log intensity, higher = more binding, comparable within an allelic series) |
| CCGGTGCC | 7.09 upbm affinity estimate (log intensity, higher = more binding, comparable within an allelic series) |
| GTGATAAC | 9.19 upbm affinity estimate (log intensity, higher = more binding, comparable within an allelic series) |
| AGGTAAAT | 10.4 upbm affinity estimate (log intensity, higher = more binding, comparable within an allelic series) |
| AGCCTCCG | 6.91 upbm affinity estimate (log intensity, higher = more binding, comparable within an allelic series) |
| ATGATGAA | 9.52 upbm affinity estimate (log intensity, higher = more binding, comparable within an allelic series) |
| GCATATGA | 8.94 upbm affinity estimate (log intensity, higher = more binding, comparable within an allelic series) |
| GCGCCGGA | 7.27 upbm affinity estimate (log intensity, higher = more binding, comparable within an allelic series) |
| ACCCTCGC | 7.12 upbm affinity estimate (log intensity, higher = more binding, comparable within an allelic series) |
| ACGCATAA | 9.35 upbm affinity estimate (log intensity, higher = more binding, comparable within an allelic series) |
| ATATGTCC | 9.38 upbm affinity estimate (log intensity, higher = more binding, comparable within an allelic series) |
| CAACGCGG | 7.3 upbm affinity estimate (log intensity, higher = more binding, comparable within an allelic series) |

| Sequence | binding signal |
| --- | --- |
| ATTTCTAG | 9.13 upbm affinity estimate (log intensity, higher = more binding, comparable within an allelic series) |
| CGCCGCTC | 7.19 upbm affinity estimate (log intensity, higher = more binding, comparable within an allelic series) |
| GCCAAGGC | 7.09 upbm affinity estimate (log intensity, higher = more binding, comparable within an allelic series) |
| ATATCGAA | 8.69 upbm affinity estimate (log intensity, higher = more binding, comparable within an allelic series) |
| CATTACGC | 11.1 upbm affinity estimate (log intensity, higher = more binding, comparable within an allelic series) |
| CAAATCTA | 8.78 upbm affinity estimate (log intensity, higher = more binding, comparable within an allelic series) |
| ATAACGTG | 9.01 upbm affinity estimate (log intensity, higher = more binding, comparable within an allelic series) |
| AGTCAGGG | 7.19 upbm affinity estimate (log intensity, higher = more binding, comparable within an allelic series) |
| CGTCATGA | 8.84 upbm affinity estimate (log intensity, higher = more binding, comparable within an allelic series) |
| AGGGTCAG | 7.22 upbm affinity estimate (log intensity, higher = more binding, comparable within an allelic series) |
| AAGTAAAT | 10.5 upbm affinity estimate (log intensity, higher = more binding, comparable within an allelic series) |
| TAATACCA | 10.2 upbm affinity estimate (log intensity, higher = more binding, comparable within an allelic series) |
| CCGTGAAG | 7.1 upbm affinity estimate (log intensity, higher = more binding, comparable within an allelic series) |
| AGCCATTA | 11.7 upbm affinity estimate (log intensity, higher = more binding, comparable within an allelic series) |
| CATTTAAG | 10.9 upbm affinity estimate (log intensity, higher = more binding, comparable within an allelic series) |
| CCGGCAGC | 7.15 upbm affinity estimate (log intensity, higher = more binding, comparable within an allelic series) |
| CAGCGCAC | 7.28 upbm affinity estimate (log intensity, higher = more binding, comparable within an allelic series) |
| AATTGACG | 10.6 upbm affinity estimate (log intensity, higher = more binding, comparable within an allelic series) |
| CAATCTAG | 9.1 upbm affinity estimate (log intensity, higher = more binding, comparable within an allelic series) |
| ACTAACGA | 9.28 upbm affinity estimate (log intensity, higher = more binding, comparable within an allelic series) |

target: VAX1 (Homo sapiens, UniProt Q5SQQ9 86-172, T142I); assay: PBM; 200 nM protein, PBS; conditions: dsDNA, one strand shown
Sequence (Q5SQQ9 86-172 T142I): as the sequence (Q5SQQ9 86-172) above, with T57I counted along it

| Sequence | binding signal |
| --- | --- |
| GTCCCTAA | 9.36 upbm affinity estimate (log intensity, higher = more binding, comparable within an allelic series) |
| AGCCGGTG | 7.45 upbm affinity estimate (log intensity, higher = more binding, comparable within an allelic series) |
| AAGTAGCT | 9.41 upbm affinity estimate (log intensity, higher = more binding, comparable within an allelic series) |
| GTCGAGCA | 7.31 upbm affinity estimate (log intensity, higher = more binding, comparable within an allelic series) |
| GATTTAGA | 9.17 upbm affinity estimate (log intensity, higher = more binding, comparable within an allelic series) |
| CGCGCTAG | 7.3 upbm affinity estimate (log intensity, higher = more binding, comparable within an allelic series) |
| CGCTAGCG | 7.37 upbm affinity estimate (log intensity, higher = more binding, comparable within an allelic series) |
| AGGGCCCT | 7.19 upbm affinity estimate (log intensity, higher = more binding, comparable within an allelic series) |
| GCGGGAGC | 7.36 upbm affinity estimate (log intensity, higher = more binding, comparable within an allelic series) |
| CCGGTGCC | 7.25 upbm affinity estimate (log intensity, higher = more binding, comparable within an allelic series) |
| GTGATAAC | 8.78 upbm affinity estimate (log intensity, higher = more binding, comparable within an allelic series) |
| AGGTAAAT | 10.2 upbm affinity estimate (log intensity, higher = more binding, comparable within an allelic series) |
| AGCCTCCG | 7 upbm affinity estimate (log intensity, higher = more binding, comparable within an allelic series) |
| ATGATGAA | 9.3 upbm affinity estimate (log intensity, higher = more binding, comparable within an allelic series) |
| GCATATGA | 8.6 upbm affinity estimate (log intensity, higher = more binding, comparable within an allelic series) |
| GCGCCGGA | 7.29 upbm affinity estimate (log intensity, higher = more binding, comparable within an allelic series) |
| ACCCTCGC | 7.19 upbm affinity estimate (log intensity, higher = more binding, comparable within an allelic series) |
| ACGCATAA | 8.83 upbm affinity estimate (log intensity, higher = more binding, comparable within an allelic series) |
| ATATGTCC | 8.89 upbm affinity estimate (log intensity, higher = more binding, comparable within an allelic series) |
| CAACGCGG | 7.21 upbm affinity estimate (log intensity, higher = more binding, comparable within an allelic series) |

| Sequence | binding signal |
| --- | --- |
| ATTTCTAG | 8.86 upbm affinity estimate (log intensity, higher = more binding, comparable within an allelic series) |
| CGCCGCTC | 7.18 upbm affinity estimate (log intensity, higher = more binding, comparable within an allelic series) |
| GCCAAGGC | 7.33 upbm affinity estimate (log intensity, higher = more binding, comparable within an allelic series) |
| ATATCGAA | 8.53 upbm affinity estimate (log intensity, higher = more binding, comparable within an allelic series) |
| CATTACGC | 10.6 upbm affinity estimate (log intensity, higher = more binding, comparable within an allelic series) |
| CAAATCTA | 8.51 upbm affinity estimate (log intensity, higher = more binding, comparable within an allelic series) |
| ATAACGTG | 8.66 upbm affinity estimate (log intensity, higher = more binding, comparable within an allelic series) |
| AGTCAGGG | 7.36 upbm affinity estimate (log intensity, higher = more binding, comparable within an allelic series) |
| CGTCATGA | 8.58 upbm affinity estimate (log intensity, higher = more binding, comparable within an allelic series) |
| AGGGTCAG | 7.35 upbm affinity estimate (log intensity, higher = more binding, comparable within an allelic series) |
| AAGTAAAT | 10.2 upbm affinity estimate (log intensity, higher = more binding, comparable within an allelic series) |
| TAATACCA | 9.86 upbm affinity estimate (log intensity, higher = more binding, comparable within an allelic series) |
| CCGTGAAG | 7.21 upbm affinity estimate (log intensity, higher = more binding, comparable within an allelic series) |
| AGCCATTA | 11.3 upbm affinity estimate (log intensity, higher = more binding, comparable within an allelic series) |
| CATTTAAG | 10.6 upbm affinity estimate (log intensity, higher = more binding, comparable within an allelic series) |
| CCGGCAGC | 7.15 upbm affinity estimate (log intensity, higher = more binding, comparable within an allelic series) |
| CAGCGCAC | 7.22 upbm affinity estimate (log intensity, higher = more binding, comparable within an allelic series) |
| AATTGACG | 10.1 upbm affinity estimate (log intensity, higher = more binding, comparable within an allelic series) |
| CAATCTAG | 8.87 upbm affinity estimate (log intensity, higher = more binding, comparable within an allelic series) |
| ACTAACGA | 8.88 upbm affinity estimate (log intensity, higher = more binding, comparable within an allelic series) |

target: VAX1 (Homo sapiens, UniProt Q5SQQ9 86-172, K157R); assay: PBM; 200 nM protein, PBS; conditions: dsDNA, one strand shown
Sequence (Q5SQQ9 86-172 K157R): as the sequence (Q5SQQ9 86-172) above, with K72R counted along it

| Sequence | binding signal |
| --- | --- |
| GTCCCTAA | 9.3 upbm affinity estimate (log intensity, higher = more binding, comparable within an allelic series) |
| AGCCGGTG | 7.26 upbm affinity estimate (log intensity, higher = more binding, comparable within an allelic series) |
| AAGTAGCT | 9.35 upbm affinity estimate (log intensity, higher = more binding, comparable within an allelic series) |
| GTCGAGCA | 7.41 upbm affinity estimate (log intensity, higher = more binding, comparable within an allelic series) |
| GATTTAGA | 9.1 upbm affinity estimate (log intensity, higher = more binding, comparable within an allelic series) |
| CGCGCTAG | 7.16 upbm affinity estimate (log intensity, higher = more binding, comparable within an allelic series) |
| CGCTAGCG | 7.28 upbm affinity estimate (log intensity, higher = more binding, comparable within an allelic series) |
| AGGGCCCT | 7.36 upbm affinity estimate (log intensity, higher = more binding, comparable within an allelic series) |
| GCGGGAGC | 7.04 upbm affinity estimate (log intensity, higher = more binding, comparable within an allelic series) |
| CCGGTGCC | 7.13 upbm affinity estimate (log intensity, higher = more binding, comparable within an allelic series) |
| GTGATAAC | 8.95 upbm affinity estimate (log intensity, higher = more binding, comparable within an allelic series) |
| AGGTAAAT | 10.2 upbm affinity estimate (log intensity, higher = more binding, comparable within an allelic series) |
| AGCCTCCG | 6.91 upbm affinity estimate (log intensity, higher = more binding, comparable within an allelic series) |
| ATGATGAA | 9.22 upbm affinity estimate (log intensity, higher = more binding, comparable within an allelic series) |
| GCATATGA | 8.79 upbm affinity estimate (log intensity, higher = more binding, comparable within an allelic series) |
| GCGCCGGA | 7.2 upbm affinity estimate (log intensity, higher = more binding, comparable within an allelic series) |
| ACCCTCGC | 7.13 upbm affinity estimate (log intensity, higher = more binding, comparable within an allelic series) |
| ACGCATAA | 8.87 upbm affinity estimate (log intensity, higher = more binding, comparable within an allelic series) |
| ATATGTCC | 9.07 upbm affinity estimate (log intensity, higher = more binding, comparable within an allelic series) |

| Sequence | binding signal |
| --- | --- |
| CAACGCGG | 7.43 upbm affinity estimate (log intensity, higher = more binding, comparable within an allelic series) |
| CGCCGCTC | 7.31 upbm affinity estimate (log intensity, higher = more binding, comparable within an allelic series) |
| GCCAAGGC | 6.97 upbm affinity estimate (log intensity, higher = more binding, comparable within an allelic series) |
| CATTACGC | 10.7 upbm affinity estimate (log intensity, higher = more binding, comparable within an allelic series) |
| ATAACGTG | 8.79 upbm affinity estimate (log intensity, higher = more binding, comparable within an allelic series) |
| AGTCAGGG | 7.15 upbm affinity estimate (log intensity, higher = more binding, comparable within an allelic series) |
| CGTCATGA | 8.62 upbm affinity estimate (log intensity, higher = more binding, comparable within an allelic series) |
| AGGGTCAG | 7.25 upbm affinity estimate (log intensity, higher = more binding, comparable within an allelic series) |
| AAGTAAAT | 10.2 upbm affinity estimate (log intensity, higher = more binding, comparable within an allelic series) |
| TAATACCA | 9.87 upbm affinity estimate (log intensity, higher = more binding, comparable within an allelic series) |
| CCGTGAAG | 7.02 upbm affinity estimate (log intensity, higher = more binding, comparable within an allelic series) |
| AGCCATTA | 11.2 upbm affinity estimate (log intensity, higher = more binding, comparable within an allelic series) |
| CATTTAAG | 10.6 upbm affinity estimate (log intensity, higher = more binding, comparable within an allelic series) |
| CCGGCAGC | 7.17 upbm affinity estimate (log intensity, higher = more binding, comparable within an allelic series) |
| CAGCGCAC | 7.26 upbm affinity estimate (log intensity, higher = more binding, comparable within an allelic series) |
| AATTGACG | 10.2 upbm affinity estimate (log intensity, higher = more binding, comparable within an allelic series) |
| CAATCTAG | 8.9 upbm affinity estimate (log intensity, higher = more binding, comparable within an allelic series) |
| ACTAACGA | 9.23 upbm affinity estimate (log intensity, higher = more binding, comparable within an allelic series) |
